This note sets out measurements from PubChem BioAssay (NCATS).

Each structure is given as a SMILES string. Records with an inconclusive call do not appear. The source made the active and inactive calls. The call rests on the fitted dose curve; tested in HEK293 reporter line.
Further: nearly all actives have a fitted effect of over 80% in size.
On the % scale 0 is the no-effect control and ±100 the full control effect.

The nature of the first test: qHTS for Inhibitors of the Functional Ribonucleoprotein Complex (vRNP) of Lassa (LASV) Arenavirus: Viability assay - alamar blue signal for LASV Primary Screen (AID 1347083). To be noted: cell viability, alamar blue fluorescence (LASV minigenome counter-screen); series mostly up to 57.5 µM; activity change, negative = reduced viability: at the top concentration.
`O=C(O)Cc1cccc2ccccc12`: the Potency result is “inactive”.
On to `C[C@@H](O)[C@H]1C(=O)N2C(C(=O)O)=C(SCCN=CN)C[C@H]12`, for which the Potency result is “inactive”.
Take `Cn1c(=O)c2[nH]cnc2n(C)c1=O`: the Potency result is “inactive”.
In the case of `CCOC(=O)O[C@]1(C(=O)OCCl)CC[C@H]2[C@@H]3CCC4=CC(=O)C=C[C@]4(C)[C@H]3[C@@H](O)C[C@@]21C`, the “activity change, negative = reduced viability” value was 3.09% (inactive).
As to `CC[C@H](C)[C@H](N)C(=O)O`, the “activity change, negative = reduced viability” value is 4.32% (inactive).
Regarding `Nc1ccc([N+](=O)[O-])c(C(F)(F)F)c1`, the “activity change, negative = reduced viability” value was 6.26% (inactive).
For the molecule `CSCC[C@H](NC(=O)[C@H](Cc1c[nH]c2ccccc12)NC(=O)CCNC(=O)OC(C)(C)C)C(=O)N[C@@H](CC(=O)O)C(=O)N[C@@H](Cc1ccccc1)C(N)=O`, the “activity change, negative = reduced viability” value is -1.44% (inactive).
As for `COc1ccc2[nH]cc(CCNC(C)=O)c2c1`, the Potency entry was “inactive”.
Consider `CNC[C@H](O)c1cccc(O)c1`, for which the Potency result was “inactive”.
Turning to `O=C1CCCc2c(O)cccc21`, the “activity change, negative = reduced viability” value is -1.68% (inactive).
In the case of `COC(=O)c1cccnc1`, the Potency entry is “inactive”.
In the case of `COc1cc(C=O)ccc1O`, the “activity change, negative = reduced viability” value was -3.02% (inactive).
`CC[N+](C)(CC)CCOC(=O)C1c2ccccc2Oc2ccccc21`: the “activity change, negative = reduced viability” value is 10.2% (inactive).
Same read-out and setting: the same measure for `CCCCC(O)/C=C(C)/C=C/C=C/C(=O)N1CCCC1=O` (stereo not drawn): 19.5% (inactive).
As to `CO[C@@]1(NC(=O)C(C(=O)O)c2ccc(O)cc2)C(=O)N2C(C(=O)O)=C(CSc3nnnn3C)CO[C@@H]21` (stereo partly drawn), the “activity change, negative = reduced viability” value was -1.03% (inactive).
The same measure, in the same setting: the same measure for `COc1ccc(C2C(=O)c3ccccc3C2=O)cc1`: 13% (inactive).
For `NS(=O)(=O)c1cc2c(cc1Cl)NC(CC1CCCC1)NS2(=O)=O` (stereo not drawn), the “activity change, negative = reduced viability” value is 4.34% (inactive).
Take `CCCCCC(C)N` (stereo not drawn): the “activity change, negative = reduced viability” value was -1.58% (inactive).
The same measure, in the same setting: the value for `Cc1ccc(C(=O)C(=O)O)cc1C` was 1.79% (inactive); that for `CC(=O)[C@H]1CC[C@H]2[C@@H]3C[C@H](C)C4=CC(=O)CC[C@]4(C)[C@H]3[C@@H](O)C[C@]12C` was -8.47% (inactive); that for `CC(=O)Nc1ccc(CC(=O)O)cc1` was -2.51% (inactive).
With `COc1cc(OC)c(C(=O)CCCN2CCCC2)c(OC)c1`, the Potency entry is “inactive”.
`COc1ccc2nc(SCc3ncc(C)c(OC)c3C)[nH]c2c1`: the “activity change, negative = reduced viability” value was -2.08% (inactive).
As for `COc1ccc2c(c1)CCCC2=O`, the “activity change, negative = reduced viability” value is 10.8% (inactive).
Consider `COc1ccc(C(=O)N2CCN(CC(=O)N3CCOCC3)CC2)cc1`, for which the “activity change, negative = reduced viability” value is 0.0542% (inactive).
For `CC(N=C(NC#N)Nc1ccncc1)C(C)(C)C` (stereo not drawn), the Potency result is “inactive”.
Consider `CC(=O)Nc1ccc(OC(=O)c2ccccc2OC(C)=O)cc1`, for which the “activity change, negative = reduced viability” value is 0.899% (inactive).
For the molecule `C=CCc1ccc(O)c(OC)c1`, the “activity change, negative = reduced viability” value was 4.04% (inactive).
Turning to `CC1(C)O[C@@H]2C[C@H]3[C@@H]4C[C@H](F)C5=CC(=O)C=C[C@]5(C)[C@@]4(F)[C@@H](O)C[C@]3(C)[C@]2(C(=O)CO)O1`, the “activity change, negative = reduced viability” value was 4.61% (inactive).
For `Nc1ccn([C@@H]2O[C@H](CO)[C@@H](O)C2O)c(=O)n1` (stereo partly drawn), the “activity change, negative = reduced viability” value is -22.5% (inactive).
Turning to `CCN[C@H]1CN(CCCOC)S(=O)(=O)c2sc(S(N)(=O)=O)cc21`, the “activity change, negative = reduced viability” value is -1.45% (inactive).
Turning to `CCOc1ncc(F)c(=O)[nH]1`, the “activity change, negative = reduced viability” value is -0.501% (inactive).
Regarding `CN=C(N)NC(=O)Nc1c(C)cccc1C`, the “activity change, negative = reduced viability” value was 0.457% (inactive).
Still for that read-out and setting: the same measure for `CC1CC(OC(=O)c2ccccc2O)CC(C)(C)C1` (stereo not drawn): 4.9% (inactive); for `CCCC(=O)O[C@]1(C(=O)COC(=O)CC)CC[C@H]2[C@@H]3CCC4=CC(=O)CC[C@]4(C)[C@H]3[C@@H](O)C[C@@]21C`: -90.7% [at 24.7 µM] (inactive).
Consider `O=C(O)c1ccc[n+]([O-])c1`, for which the “activity change, negative = reduced viability” value is 5.8% (inactive).
In the case of `Nc1ncnc2c1ncn2[C@@H]1O[C@H](CO)[C@@H](O)[C@H]1O`, the Potency entry is “inactive”.
As for `CC(=O)N(CC(O)CO)c1c(I)c(C(=O)NCC(O)CO)c(I)c(C(=O)NCC(O)CO)c1I` (stereo not drawn), the “activity change, negative = reduced viability” value was 6.77% (inactive).
Still for that read-out and setting: the same measure for `c1ccc2c(CC3=NCCN3)cccc2c1`: 5.76% (inactive).

Another test is described as follows: qHTS for Inhibitors of the Functional Ribonucleoprotein Complex (vRNP) of Lymphocytic Choriomeningitis Arenaviruses (LCMV): Viability assay - alamar blue signal for LCMV Primary Screen (AID 1347085). To be noted: alamar blue viability counter-screen, LCMV vRNP screen cells; series mostly up to 57.5 µM; activity change, negative = lower viability: at the top concentration. (qHTS replaces the single test concentration by a dilution series.)
In the case of `O=C(O)Cc1cccc2ccccc12`, the “activity change, negative = lower viability” value was 4.87% (inactive).
As to `C[C@@H](O)[C@H]1C(=O)N2C(C(=O)O)=C(SCCN=CN)C[C@H]12`, the Potency entry was “inactive”.
As to `Cn1c(=O)c2[nH]cnc2n(C)c1=O`, the Potency result was “inactive”.
For the molecule `CCOC(=O)O[C@]1(C(=O)OCCl)CC[C@H]2[C@@H]3CCC4=CC(=O)C=C[C@]4(C)[C@H]3[C@@H](O)C[C@@]21C`, the “activity change, negative = lower viability” value was 7.83% (inactive).
`CC[C@H](C)[C@H](N)C(=O)O`: the “activity change, negative = lower viability” value was 21.8% (inactive).
On to `Nc1ccc([N+](=O)[O-])c(C(F)(F)F)c1`, for which the “activity change, negative = lower viability” value is 1.43% (inactive).
`CSCC[C@H](NC(=O)[C@H](Cc1c[nH]c2ccccc12)NC(=O)CCNC(=O)OC(C)(C)C)C(=O)N[C@@H](CC(=O)O)C(=O)N[C@@H](Cc1ccccc1)C(N)=O`: the “activity change, negative = lower viability” value is -0.428% (inactive).
As to `COc1ccc2[nH]cc(CCNC(C)=O)c2c1`, the Potency entry was “inactive”.
Consider `CNC[C@H](O)c1cccc(O)c1`, for which the Potency entry was “inactive”.
For the molecule `O=C1CCCc2c(O)cccc21`, the “activity change, negative = lower viability” value is 15.8% (inactive).
For `COC(=O)c1cccnc1`, the Potency entry is “inactive”.
For the molecule `COc1cc(C=O)ccc1O`, the “activity change, negative = lower viability” value is 7.41% (inactive).
In the case of `CC[N+](C)(CC)CCOC(=O)C1c2ccccc2Oc2ccccc21`, the “activity change, negative = lower viability” value was 9.75% (inactive).
As for `CCCCC(O)/C=C(C)/C=C/C=C/C(=O)N1CCCC1=O` (stereo not drawn), the “activity change, negative = lower viability” value is 20.2% (inactive).
The same measure, in the same setting: the value for `CO[C@@]1(NC(=O)C(C(=O)O)c2ccc(O)cc2)C(=O)N2C(C(=O)O)=C(CSc3nnnn3C)CO[C@@H]21` (stereo partly drawn) was -9.96% (inactive).
The same measure, in the same setting: the value for `COc1ccc(C2C(=O)c3ccccc3C2=O)cc1` was 13.3% (inactive); that for `NS(=O)(=O)c1cc2c(cc1Cl)NC(CC1CCCC1)NS2(=O)=O` (stereo not drawn) was 5.93% (inactive).
For the molecule `CCCCCC(C)N` (stereo not drawn), the “activity change, negative = lower viability” value was 2.77% (inactive).
For the molecule `Cc1ccc(C(=O)C(=O)O)cc1C`, the “activity change, negative = lower viability” value was 1.78% (inactive).
With `CC(=O)[C@H]1CC[C@H]2[C@@H]3C[C@H](C)C4=CC(=O)CC[C@]4(C)[C@H]3[C@@H](O)C[C@]12C`, the “activity change, negative = lower viability” value is 15.8% (inactive).
On to `CC(=O)Nc1ccc(CC(=O)O)cc1`, for which the “activity change, negative = lower viability” value is -0.734% (inactive).
For the molecule `COc1cc(OC)c(C(=O)CCCN2CCCC2)c(OC)c1`, the Potency result was “inactive”.
Turning to `COc1ccc2nc(SCc3ncc(C)c(OC)c3C)[nH]c2c1`, the “activity change, negative = lower viability” value was -7.86% (inactive).
With `COc1ccc2c(c1)CCCC2=O`, the “activity change, negative = lower viability” value is 11.7% (inactive).
Same read-out and setting: the value for `COc1ccc(C(=O)N2CCN(CC(=O)N3CCOCC3)CC2)cc1` was 13.8% (inactive).
On to `CC(N=C(NC#N)Nc1ccncc1)C(C)(C)C` (stereo not drawn), for which the Potency result was “inactive”.
For the molecule `CC(=O)Nc1ccc(OC(=O)c2ccccc2OC(C)=O)cc1`, the “activity change, negative = lower viability” value was 3.23% (inactive).
For the molecule `C=CCc1ccc(O)c(OC)c1`, the “activity change, negative = lower viability” value was 8.51% (inactive).
Turning to `CC1(C)O[C@@H]2C[C@H]3[C@@H]4C[C@H](F)C5=CC(=O)C=C[C@]5(C)[C@@]4(F)[C@@H](O)C[C@]3(C)[C@]2(C(=O)CO)O1`, the “activity change, negative = lower viability” value was 2.76% (inactive).
Regarding `Nc1ccn([C@@H]2O[C@H](CO)[C@@H](O)C2O)c(=O)n1` (stereo partly drawn), the “activity change, negative = lower viability” value is 0.45% (inactive).
Consider `CCN[C@H]1CN(CCCOC)S(=O)(=O)c2sc(S(N)(=O)=O)cc21`, for which the “activity change, negative = lower viability” value was -2.98% (inactive).
As to `CCOc1ncc(F)c(=O)[nH]1`, the “activity change, negative = lower viability” value was -2.12% (inactive).
As to `CN=C(N)NC(=O)Nc1c(C)cccc1C`, the “activity change, negative = lower viability” value is 9.37% (inactive).
Still for that read-out and setting: the same measure for `CC1CC(OC(=O)c2ccccc2O)CC(C)(C)C1` (stereo not drawn): 6.98% (inactive); for `CCCC(=O)O[C@]1(C(=O)COC(=O)CC)CC[C@H]2[C@@H]3CCC4=CC(=O)CC[C@]4(C)[C@H]3[C@@H](O)C[C@@]21C`: -107% [at 24.7 µM] (inactive).
Same read-out and setting: the value for `O=C(O)c1ccc[n+]([O-])c1` was 3.42% (inactive).
With `Nc1ncnc2c1ncn2[C@@H]1O[C@H](CO)[C@@H](O)[C@H]1O`, the Potency result was “inactive”.
As to `CC(=O)N(CC(O)CO)c1c(I)c(C(=O)NCC(O)CO)c(I)c(C(=O)NCC(O)CO)c1I` (stereo not drawn), the “activity change, negative = lower viability” value was 6.63% (inactive).
For the molecule `c1ccc2c(CC3=NCCN3)cccc2c1`, the “activity change, negative = lower viability” value was 5.25% (inactive).
